According to the supplement of paper PMC9694430:
Structures can show the parent of a compound that is named as a salt.

Key:
Test in all cases: thermal shift delta Tm vs DMSO control; higher = stronger stabilization (binding)
Conditions in all cases: 12.5 µM; protein concentration 2 µM
LOC_OS02G45750-cb003 = tested on: LOC_OS02G45750-cb003
Outline: (§1)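 Heating from 25°C to 95°C at 0.05°C/s, fluorescence was recorded for 19.5 μl wells of 2 μM E. coli-expressed, purified rice kinase domain in 100 mM potassium phosphate pH 7.5, 150 mM NaCl, 10% glycerol and 5 × SYPRO Orange with compound in DMSO. Boltzmann fits gave melting temperatures for this differential scanning fluorimetry assay. The shift reported is the mean of three replicates against the DMSO-only protein.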

LOC_OS02G54510-cb004 = tested on: LOC_OS02G54510-cb004
Outline: as §1

LOC_OS03G04050-cb001 = tested on: LOC_OS03G04050-cb001
Outline: as §1

LOC_OS03G12390-cb001 = tested on: LOC_OS03G12390-cb001
Outline: as §1

LOC_OS03G27990-cb004 = tested on: LOC_OS03G27990-cb004
Outline: as §1

LOC_OS03G50450-cb001 = tested on: LOC_OS03G50450-cb001
Outline: as §1

LOC_OS03G50810-cb003 = tested on: LOC_OS03G50810-cb003
Outline: as §1

LOC_OS04G35114-cb001 = tested on: LOC_OS04G35114-cb001
Outline: as §1

LOC_OS04G38480-cb003 = tested on: T1, LOC_OS04G38480-cb003
T1 sequence (whole entry): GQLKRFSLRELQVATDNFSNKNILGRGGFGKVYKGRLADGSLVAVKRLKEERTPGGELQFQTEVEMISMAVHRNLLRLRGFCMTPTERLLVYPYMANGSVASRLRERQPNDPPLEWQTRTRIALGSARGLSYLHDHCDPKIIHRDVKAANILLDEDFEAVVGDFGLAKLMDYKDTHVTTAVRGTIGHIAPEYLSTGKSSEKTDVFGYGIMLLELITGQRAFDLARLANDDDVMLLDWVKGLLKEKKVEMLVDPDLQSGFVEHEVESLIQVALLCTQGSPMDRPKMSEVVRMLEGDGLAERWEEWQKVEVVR
Outline: as §1

LOC_OS04G41100-cb001 = tested on: T2, LOC_OS04G41100-cb001
T2 sequence (whole entry): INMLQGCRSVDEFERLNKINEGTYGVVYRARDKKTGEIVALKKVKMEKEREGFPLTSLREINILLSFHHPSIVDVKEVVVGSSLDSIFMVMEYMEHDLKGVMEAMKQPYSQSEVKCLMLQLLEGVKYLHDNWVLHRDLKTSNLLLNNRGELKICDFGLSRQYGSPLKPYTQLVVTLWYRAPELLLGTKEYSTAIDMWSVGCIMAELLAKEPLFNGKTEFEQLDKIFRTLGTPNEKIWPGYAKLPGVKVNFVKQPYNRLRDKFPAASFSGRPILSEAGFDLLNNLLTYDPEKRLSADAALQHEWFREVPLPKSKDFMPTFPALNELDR
Outline: as §1
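Also: purified Escherichia coli-expressed rice kinase domain construct.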

SMILES | thermal shift delta Tm (LOC_OS02G45750-cb003) [°C] | thermal shift delta Tm (LOC_OS02G54510-cb004) [°C] | thermal shift delta Tm (LOC_OS03G04050-cb001) [°C] | thermal shift delta Tm (LOC_OS03G12390-cb001) [°C] | thermal shift delta Tm (LOC_OS03G27990-cb004) [°C] | thermal shift delta Tm (LOC_OS03G50450-cb001) [°C] | thermal shift delta Tm (LOC_OS03G50810-cb003) [°C] | thermal shift delta Tm (LOC_OS04G35114-cb001) [°C] | thermal shift delta Tm (LOC_OS04G38480-cb003) [°C] | thermal shift delta Tm (LOC_OS04G41100-cb001) [°C]
COc1cc(Nc2ncc(F)c(Nc3ccc4c(n3)N(COP(=O)(O)O)C(=O)C(C)(C)O4)n2)cc(OC)c1OC [R788 (Fostamatinib) Disodium] | 2.5 | 0.47 | 0.33 | 1.17 | 1.08 | 7.52 | 2.27 | 2.02 | 2.06 | 0.34
NCC(=O)Nc1ccc(-n2nc(C(F)(F)F)cc2-c2ccc3c(ccc4ccccc43)c2)cc1 | -0.16 | -0.91 | 0.64 | 0.8 | -0.15 | 0.36 | 0.37 | -0.57 | 1.25 | 0.65
Cn1cnc2c(F)c(Nc3ccc(Br)cc3Cl)c(C(=O)NOCCO)cc21 [Selumetinib (AZD6244)] | 0.34 | 0.31 | 0.26 | 0.11 | -0.04 | -0.25 | 0.02 | 0.24 | 0.38 | 0.75
COc1ncc(-c2cc(-c3ncc(CN4C[C@@H](C)O[C@@H](C)C4)o3)c3cn[nH]c3c2)cc1NS(C)(=O)=O | 0.86 | 0.25 | 0.39 | -0.09 | 0.23 | 0.64 | 0.71 | 1.06 | 0.79 | 0.49
CC[C@@H]1C(=O)N(C)c2cnc(Nc3ccc(C(=O)N[C@H]4CC[C@H](N5CCN(CC6CC6)CC5)CC4)cc3OC)nc2N1C(C)C [Volasertib (BI 6727)] | 1.95 | 0.58 | 0.68 | 0.73 | 0.69 | 1.23 | 0.54 | 1 | 0.84 | 0.24
O=c1[nH]nc(Sc2ncc([N+](=O)[O-])s2)n1-c1ccc2c(c1)OCCO2 | 1.36 | -0.1 | 0.22 | -1.14 | 0.03 | 0.84 | -0.33 | 0.5 | 3.06 | -0.54
Cc1ccc(NC(=O)c2ccc(CN3CCN(C)CC3)cc2)cc1Nc1nccc(-c2cccnc2)n1 [Imatinib Mesylate (STI571)] | 0.55 | 0.16 | 0.17 | 0.88 | -0.03 | -0.05 | 0.09 | 0.75 | 0.34 | 0.59
N#Cc1c(O)c2c(-c3ccc(-c4ccccc4O)cc3)csc2[nH]c1=O | 1.29 | 0.51 | 0.84 | 0.75 | 0.45 | 0.66 | 0.88 | 0.58 | 1.99 | 0.62
Cn1sc(=O)n(Cc2ccccc2)c1=O | -1.04 | -2 | -0.78 | -3.39 | -9.72 | -0.11 | -3.78 | 0.63 | 1.35 | 0.43
CCS(=O)(=O)N1CCN(c2ccc(Nc3ncc(C(N)=O)c(NC4CC4)n3)cc2)CC1 | 8.46 | 4.48 | 0.19 | 6.9 | 5.89 | 5.37 | 4.92 | 6.29 | 2.13 | 2.54
Cc1csc(-c2nnc(Nc3ccc(Oc4ncccc4-c4ccnc(N)n4)cc3)c3ccccc23)c1 | 1.33 | 0.9 | 0.3 | 0.26 | 0.96 | 0.26 | 0.96 | 1.18 | 2.54 | 1.68
Oc1ccc(-c2nc(-c3ccc(F)cc3)c(-c3ccncc3)[nH]2)cc1 | 0.9 | 1.58 | 0.9 | 0.88 | 0.55 | 0.44 | 0.55 | 2.01 | 1.53 | 1.35
CNC(=O)c1ccccc1Nc1nc(Nc2ccc(N3CCOCC3)cc2OC)ncc1Cl | 1.17 | -0.15 | 0.35 | 4.35 | 0.45 | 0.26 | 2.21 | 2.54 | 1.62 | 0.51
Cn1cc(C2=C(c3ccc(Cl)cc3Cl)C(=O)NC2=O)c2ccccc21 | 1.02 | 0.82 | 0.78 | 0.98 | 0.26 | 0.6 | 0.67 | 1.64 | 1.13 | 0.96
COc1ccc(-c2ccc3c(N4CCOC[C@@H]4C)nc(N4CCOC[C@@H]4C)nc3n2)cc1CO | 0.67 | 0.38 | 0.33 | -0.12 | 0.09 | 0.41 | 0.18 | 0.4 | -0.21 | 0.57
Cc1ccc(NC(=O)Nc2cc(C(F)(F)F)ccc2F)cc1Nc1ccc2c(c1)NC(=O)/C2=C\c1ccc[nH]1 | 0.48 | -0.12 | 1.3 | 1.34 | 0.77 | 1.31 | 1.99 | -0.61 | -1.28 | 0.8
CN1CCC(Nc2nc(Nc3ccc(Oc4ccccc4)cc3)c3c(=O)[nH]cc(Br)c3n2)CC1 | 6.91 | 0.98 | 0.8 | 2.05 | 1.75 | 1.67 | 2.6 | 4.37 | 2.13 | 0.75
C=CC(=O)Nc1cccc(Oc2nc(Nc3ccc(N4CCN(C)CC4)cc3)nc3ccsc23)c1 | 1.44 | 0.64 | 0.99 | 1.24 | 1.38 | 1.3 | 1.96 | 2.13 | 2.26 | 0.71
Nc1cccc(-c2cc3c(Oc4cccc(O)c4)ncnc3[nH]2)c1 | 5.52 | 1.7 | 0.45 | 5.94 | 3.84 | 0.38 | 1.5 | 4.56 | 2.16 | 1.12
FC(F)(F)c1ccc(/C=C/c2nc(COc3ccc(CCCCn4ccnn4)cc3)co2)cc1 [Mubritinib (TAK 165)] | 0.54 | 0.1 | 0.37 | 0 | 0.51 | 0.76 | 0.3 | 0.27 | 0.25 | 0.36
C=CC(=O)N1CC[C@@H](Oc2nc(Nc3ccc(N4CCC(N5CCN(C)CC5)CC4)cc3)c(C(N)=O)nc2CC)C1 [Naquotinib(ASP8273)] | 0 | 3.07 | 0.21 | 9.13 | 5.37 | 4.82 | 5.96 | 8.09 | 3.19 | 0.5
